# Experiments:
# Assay in all cases: DAPPL (digital affinity profiling via proximity ligation, sequencing); 10 mM Tris-HCl pH 7.5, 50 mM NaCl, 1 mM DTT, 4% glycerol, room temperature, 30 min; GST-TFs on glutathione beads, 16-mer random dsDNA library, 0.1% formaldehyde crosslink after washing; high values mean tight binding
# [1] = biological target: T1, FEV (Homo sapiens, UniProt Q99581 1-238); conditions: protein: recombinant; tags: N-terminal GST; dsDNA, one strand shown
# T1 sequence: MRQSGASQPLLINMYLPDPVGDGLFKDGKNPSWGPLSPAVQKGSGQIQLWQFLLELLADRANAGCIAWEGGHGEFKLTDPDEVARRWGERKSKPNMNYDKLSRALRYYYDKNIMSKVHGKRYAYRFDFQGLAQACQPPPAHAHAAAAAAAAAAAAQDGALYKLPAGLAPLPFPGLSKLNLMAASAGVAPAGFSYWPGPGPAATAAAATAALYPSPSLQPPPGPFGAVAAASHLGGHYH
# Method in brief: (§1)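 Human transcription factors fused to GST were expressed in yeast, captured on glutathione beads, given DNA barcodes and pooled with a GST-only negative control. Pools were incubated with 200 nmole of a 16-mer random double-stranded DNA library in Tris/NaCl/DTT/glycerol buffer at room temperature for 30 min. They were then washed, crosslinked with 0.1% formaldehyde, proximity-ligated (BsaI/T4 ligase, 1 h, 37 °C), PCR-amplified and sequenced on an Illumina NextSeq500. Binding signal is each 6-mer's read frequency for a factor divided by its frequency for the GST control.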
# [2] = biological target: ETV5 (Homo sapiens, UniProt P41161 1-510); conditions: protein: recombinant; tags: N-terminal GST; dsDNA, one strand shown
# Method in brief: as §1
# [3] = biological target: HSF1 (Homo sapiens, UniProt Q00613 1-529); conditions: protein: recombinant; tags: N-terminal GST; chain copies: 3; dsDNA, one strand shown
# Method in brief: as §1
# [4] = biological target: T2, SPIC (Homo sapiens, UniProt Q8N5J4 1-248); conditions: protein: recombinant; tags: N-terminal GST; dsDNA, one strand shown
# T2 sequence: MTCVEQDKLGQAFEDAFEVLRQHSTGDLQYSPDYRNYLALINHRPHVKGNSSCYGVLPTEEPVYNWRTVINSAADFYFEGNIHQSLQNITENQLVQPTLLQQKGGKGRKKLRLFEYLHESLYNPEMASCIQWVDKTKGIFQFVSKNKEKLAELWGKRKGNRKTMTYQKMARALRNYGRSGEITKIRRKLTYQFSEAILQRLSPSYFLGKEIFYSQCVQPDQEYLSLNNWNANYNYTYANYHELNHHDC
# Method in brief: as §1
# [5] = biological target: ELF4 (Homo sapiens, UniProt Q99607 1-663); conditions: protein: recombinant; tags: N-terminal GST; dsDNA, one strand shown
# Method in brief: as §1
# [6] = biological target: T3, ELK4 (Homo sapiens, UniProt P28324-2 1-405); conditions: protein: recombinant; tags: N-terminal GST; dsDNA, one strand shown
# T3 sequence: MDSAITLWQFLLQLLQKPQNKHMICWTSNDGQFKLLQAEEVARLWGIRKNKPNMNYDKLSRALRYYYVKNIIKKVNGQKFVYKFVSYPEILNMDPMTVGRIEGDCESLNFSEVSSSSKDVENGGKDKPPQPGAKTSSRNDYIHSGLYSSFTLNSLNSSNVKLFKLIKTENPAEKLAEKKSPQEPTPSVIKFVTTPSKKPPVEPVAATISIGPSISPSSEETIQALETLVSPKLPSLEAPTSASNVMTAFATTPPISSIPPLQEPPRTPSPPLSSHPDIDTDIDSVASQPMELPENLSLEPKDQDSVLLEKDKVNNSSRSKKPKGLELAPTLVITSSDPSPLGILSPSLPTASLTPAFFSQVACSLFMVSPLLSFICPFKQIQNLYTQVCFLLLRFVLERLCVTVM
# Method in brief: as §1
# [7] = biological target: T4, ETV2 (Homo sapiens, UniProt O00321 1-342); conditions: protein: recombinant; tags: N-terminal GST; dsDNA, one strand shown
# T4 sequence: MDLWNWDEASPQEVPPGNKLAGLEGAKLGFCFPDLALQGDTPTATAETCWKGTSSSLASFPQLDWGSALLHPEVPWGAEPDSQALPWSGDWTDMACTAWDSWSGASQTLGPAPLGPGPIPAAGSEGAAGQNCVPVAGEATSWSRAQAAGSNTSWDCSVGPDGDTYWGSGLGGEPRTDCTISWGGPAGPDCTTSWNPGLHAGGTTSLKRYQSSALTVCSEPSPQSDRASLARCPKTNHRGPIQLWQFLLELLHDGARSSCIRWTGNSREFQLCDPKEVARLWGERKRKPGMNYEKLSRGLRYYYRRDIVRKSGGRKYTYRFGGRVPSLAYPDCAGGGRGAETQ
# Method in brief: as §1
# [8] = biological target: T5, ELF3 (Homo sapiens, UniProt P78545 1-371); conditions: protein: recombinant; tags: N-terminal GST; dsDNA, one strand shown
# T5 sequence: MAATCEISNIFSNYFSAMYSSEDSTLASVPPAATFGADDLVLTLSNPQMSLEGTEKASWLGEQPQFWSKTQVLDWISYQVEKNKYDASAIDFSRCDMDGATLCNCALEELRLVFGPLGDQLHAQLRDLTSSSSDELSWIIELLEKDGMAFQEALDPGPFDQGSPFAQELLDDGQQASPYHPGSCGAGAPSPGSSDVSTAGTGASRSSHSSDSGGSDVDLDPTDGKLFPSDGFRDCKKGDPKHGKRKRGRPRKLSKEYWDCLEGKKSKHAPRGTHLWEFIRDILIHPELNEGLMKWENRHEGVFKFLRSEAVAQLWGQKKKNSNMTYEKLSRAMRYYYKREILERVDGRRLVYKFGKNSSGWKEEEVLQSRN
# Method in brief: as §1
# [9] = biological target: CRX (Homo sapiens, UniProt O43186 1-299); conditions: protein: recombinant; tags: N-terminal GST; dsDNA, one strand shown
# Method in brief: as §1
# [10] = biological target: ETV1 (Homo sapiens, UniProt P50549 1-477); conditions: protein: recombinant; tags: N-terminal GST; dsDNA, one strand shown
# Method in brief: as §1
# [11] = biological target: T6, ERF (Homo sapiens, UniProt P50548 1-548); conditions: protein: recombinant; tags: N-terminal GST; dsDNA, one strand shown
# T6 sequence: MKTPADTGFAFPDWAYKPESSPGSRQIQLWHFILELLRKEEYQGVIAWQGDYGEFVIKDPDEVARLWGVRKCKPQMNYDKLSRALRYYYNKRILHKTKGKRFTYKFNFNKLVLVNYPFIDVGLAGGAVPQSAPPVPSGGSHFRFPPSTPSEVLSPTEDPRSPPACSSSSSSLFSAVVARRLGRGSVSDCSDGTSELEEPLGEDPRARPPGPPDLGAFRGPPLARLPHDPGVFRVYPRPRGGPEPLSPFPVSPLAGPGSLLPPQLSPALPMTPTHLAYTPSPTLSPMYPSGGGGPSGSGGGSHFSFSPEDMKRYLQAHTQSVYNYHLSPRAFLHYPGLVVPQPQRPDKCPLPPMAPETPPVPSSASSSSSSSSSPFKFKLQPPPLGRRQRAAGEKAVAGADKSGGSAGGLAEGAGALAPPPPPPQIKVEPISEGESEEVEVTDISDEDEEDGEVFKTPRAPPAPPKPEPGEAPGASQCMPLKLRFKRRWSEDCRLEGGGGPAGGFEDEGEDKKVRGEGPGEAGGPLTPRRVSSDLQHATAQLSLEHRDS
# Method in brief: as §1
# [12] = biological target: T7, ETV3L (Homo sapiens, UniProt Q6ZN32 1-361); conditions: protein: recombinant; tags: N-terminal GST; dsDNA, one strand shown
# T7 sequence: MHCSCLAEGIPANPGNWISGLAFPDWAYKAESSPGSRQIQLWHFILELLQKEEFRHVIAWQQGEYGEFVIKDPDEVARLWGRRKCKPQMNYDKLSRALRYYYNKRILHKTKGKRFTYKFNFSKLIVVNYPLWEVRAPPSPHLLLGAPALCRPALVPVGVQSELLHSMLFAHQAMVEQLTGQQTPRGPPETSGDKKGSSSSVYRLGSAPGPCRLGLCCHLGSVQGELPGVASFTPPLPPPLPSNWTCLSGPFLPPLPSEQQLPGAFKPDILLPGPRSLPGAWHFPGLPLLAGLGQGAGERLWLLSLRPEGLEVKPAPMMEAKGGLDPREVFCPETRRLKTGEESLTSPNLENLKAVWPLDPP
# Method in brief: as §1
# [13] = biological target: T8, ETS2 (Homo sapiens, UniProt P15036 1-469); conditions: protein: recombinant; tags: N-terminal GST; dsDNA, one strand shown
# T8 sequence: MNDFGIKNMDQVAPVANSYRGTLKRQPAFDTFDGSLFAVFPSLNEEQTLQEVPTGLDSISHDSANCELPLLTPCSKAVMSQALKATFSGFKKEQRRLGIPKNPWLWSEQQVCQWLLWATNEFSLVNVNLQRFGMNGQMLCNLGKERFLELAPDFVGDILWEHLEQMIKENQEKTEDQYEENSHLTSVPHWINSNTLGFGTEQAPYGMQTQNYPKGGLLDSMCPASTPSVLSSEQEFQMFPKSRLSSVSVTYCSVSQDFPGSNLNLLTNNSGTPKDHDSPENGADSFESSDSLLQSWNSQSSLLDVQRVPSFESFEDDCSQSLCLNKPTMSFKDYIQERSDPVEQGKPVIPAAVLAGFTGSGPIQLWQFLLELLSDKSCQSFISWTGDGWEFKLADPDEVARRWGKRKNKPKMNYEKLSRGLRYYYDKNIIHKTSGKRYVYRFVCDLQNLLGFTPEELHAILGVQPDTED
# Method in brief: as §1
# [14] = biological target: T9, SPDEF (Homo sapiens, UniProt O95238 1-335); conditions: protein: recombinant; tags: N-terminal GST; dsDNA, one strand shown
# T9 sequence: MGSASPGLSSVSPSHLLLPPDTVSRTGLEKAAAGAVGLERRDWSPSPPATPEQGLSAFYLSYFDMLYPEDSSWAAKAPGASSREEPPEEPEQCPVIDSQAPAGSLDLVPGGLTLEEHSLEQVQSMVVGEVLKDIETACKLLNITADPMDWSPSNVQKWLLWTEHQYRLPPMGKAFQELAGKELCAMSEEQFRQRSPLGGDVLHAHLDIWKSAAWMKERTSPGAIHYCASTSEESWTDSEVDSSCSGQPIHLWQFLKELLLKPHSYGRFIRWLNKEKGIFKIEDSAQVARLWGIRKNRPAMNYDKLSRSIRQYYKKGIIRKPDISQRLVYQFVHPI
# Method in brief: as §1
# [15] = biological target: T10, ETV7 (Homo sapiens, UniProt Q9Y603 1-341); conditions: protein: recombinant; tags: N-terminal GST; dsDNA, one strand shown
# T10 sequence: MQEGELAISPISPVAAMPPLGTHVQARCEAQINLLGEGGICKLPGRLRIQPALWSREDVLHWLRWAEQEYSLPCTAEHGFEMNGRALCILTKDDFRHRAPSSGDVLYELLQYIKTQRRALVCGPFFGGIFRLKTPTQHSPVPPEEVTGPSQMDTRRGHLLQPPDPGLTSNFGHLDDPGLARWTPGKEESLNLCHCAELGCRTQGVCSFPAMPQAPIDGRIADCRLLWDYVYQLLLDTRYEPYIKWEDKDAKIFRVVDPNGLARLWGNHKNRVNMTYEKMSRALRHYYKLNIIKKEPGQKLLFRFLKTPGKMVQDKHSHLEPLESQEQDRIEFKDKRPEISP
# Method in brief: as §1
# [16] = biological target: T11, ELF5 (Homo sapiens, UniProt Q9UKW6-2 1-255); conditions: protein: recombinant; tags: N-terminal GST; dsDNA, one strand shown
# T11 sequence: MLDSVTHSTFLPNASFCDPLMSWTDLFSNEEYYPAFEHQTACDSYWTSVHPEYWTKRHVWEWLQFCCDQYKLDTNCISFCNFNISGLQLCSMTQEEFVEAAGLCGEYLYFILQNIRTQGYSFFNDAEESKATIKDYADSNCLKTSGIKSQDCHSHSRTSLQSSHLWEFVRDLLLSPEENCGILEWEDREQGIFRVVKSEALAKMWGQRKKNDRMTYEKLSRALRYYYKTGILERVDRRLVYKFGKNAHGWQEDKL
# Method in brief: as §1
# [17] = biological target: T12, ETV3 (Homo sapiens, UniProt P41162-2 1-143); conditions: protein: recombinant; tags: N-terminal GST; dsDNA, one strand shown
# T12 sequence: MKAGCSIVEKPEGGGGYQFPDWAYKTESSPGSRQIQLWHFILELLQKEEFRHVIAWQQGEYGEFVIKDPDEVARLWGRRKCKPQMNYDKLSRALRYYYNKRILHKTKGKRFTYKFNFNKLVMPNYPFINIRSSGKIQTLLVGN
# Method in brief: as §1
# [18] = biological target: ETV6 (Homo sapiens, UniProt P41212 1-452); conditions: protein: recombinant; tags: N-terminal GST; dsDNA, one strand shown
# Method in brief: as §1
# Sequence of CRX (O43186 whole entry): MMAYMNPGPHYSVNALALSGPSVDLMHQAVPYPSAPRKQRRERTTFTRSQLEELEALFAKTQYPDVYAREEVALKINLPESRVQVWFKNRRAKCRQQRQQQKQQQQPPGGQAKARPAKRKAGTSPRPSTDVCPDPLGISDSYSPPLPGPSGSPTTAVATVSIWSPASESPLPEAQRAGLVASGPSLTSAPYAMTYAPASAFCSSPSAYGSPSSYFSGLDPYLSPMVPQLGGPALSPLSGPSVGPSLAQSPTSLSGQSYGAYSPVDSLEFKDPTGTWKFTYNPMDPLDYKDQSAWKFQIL
# Sequence of ETV6 (P41212 whole entry): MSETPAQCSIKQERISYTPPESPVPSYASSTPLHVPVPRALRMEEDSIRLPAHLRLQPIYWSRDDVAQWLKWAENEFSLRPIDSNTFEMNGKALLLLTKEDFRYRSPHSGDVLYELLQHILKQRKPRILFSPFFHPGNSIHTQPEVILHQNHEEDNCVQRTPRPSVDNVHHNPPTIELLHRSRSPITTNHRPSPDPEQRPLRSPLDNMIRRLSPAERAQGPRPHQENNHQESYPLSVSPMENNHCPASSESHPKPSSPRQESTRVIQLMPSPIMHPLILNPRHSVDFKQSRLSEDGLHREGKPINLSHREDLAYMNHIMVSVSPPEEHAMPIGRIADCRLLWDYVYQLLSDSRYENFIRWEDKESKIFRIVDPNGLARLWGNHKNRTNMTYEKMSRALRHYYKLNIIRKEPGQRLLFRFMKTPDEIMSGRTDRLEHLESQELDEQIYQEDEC
# Sequence of ETV5 (P41161 whole entry): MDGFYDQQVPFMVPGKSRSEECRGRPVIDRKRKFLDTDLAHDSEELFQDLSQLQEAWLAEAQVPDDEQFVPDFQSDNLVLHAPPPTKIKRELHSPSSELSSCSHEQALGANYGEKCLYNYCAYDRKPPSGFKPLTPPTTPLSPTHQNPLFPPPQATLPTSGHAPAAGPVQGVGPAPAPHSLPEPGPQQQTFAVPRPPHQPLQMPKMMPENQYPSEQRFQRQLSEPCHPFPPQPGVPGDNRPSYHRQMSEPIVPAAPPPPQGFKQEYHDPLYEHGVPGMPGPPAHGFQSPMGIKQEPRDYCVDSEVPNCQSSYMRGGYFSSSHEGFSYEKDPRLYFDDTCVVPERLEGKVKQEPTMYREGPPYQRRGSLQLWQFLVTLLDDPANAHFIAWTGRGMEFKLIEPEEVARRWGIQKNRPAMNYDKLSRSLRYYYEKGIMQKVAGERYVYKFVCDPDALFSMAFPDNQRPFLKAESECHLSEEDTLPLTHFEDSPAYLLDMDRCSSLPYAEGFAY
# Sequence of ELF4 (Q99607 whole entry): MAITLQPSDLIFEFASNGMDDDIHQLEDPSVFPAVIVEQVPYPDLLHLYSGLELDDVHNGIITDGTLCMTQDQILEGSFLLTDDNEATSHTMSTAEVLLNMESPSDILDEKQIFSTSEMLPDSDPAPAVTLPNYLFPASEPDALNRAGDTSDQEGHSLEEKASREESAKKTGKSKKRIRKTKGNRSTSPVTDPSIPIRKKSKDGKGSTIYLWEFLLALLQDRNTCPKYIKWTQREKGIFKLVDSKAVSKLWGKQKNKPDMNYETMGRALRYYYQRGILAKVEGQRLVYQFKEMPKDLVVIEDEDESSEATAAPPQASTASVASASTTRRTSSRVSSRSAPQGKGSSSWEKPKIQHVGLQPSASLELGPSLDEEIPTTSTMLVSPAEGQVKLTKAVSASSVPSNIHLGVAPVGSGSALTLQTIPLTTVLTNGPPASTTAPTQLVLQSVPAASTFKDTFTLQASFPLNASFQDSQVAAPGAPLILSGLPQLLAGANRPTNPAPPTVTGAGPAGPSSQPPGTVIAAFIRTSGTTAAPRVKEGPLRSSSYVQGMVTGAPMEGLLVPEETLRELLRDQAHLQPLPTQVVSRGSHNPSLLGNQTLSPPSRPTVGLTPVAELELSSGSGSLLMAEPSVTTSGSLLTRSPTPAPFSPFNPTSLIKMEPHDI
# Sequence of ETV1 (P50549 whole entry): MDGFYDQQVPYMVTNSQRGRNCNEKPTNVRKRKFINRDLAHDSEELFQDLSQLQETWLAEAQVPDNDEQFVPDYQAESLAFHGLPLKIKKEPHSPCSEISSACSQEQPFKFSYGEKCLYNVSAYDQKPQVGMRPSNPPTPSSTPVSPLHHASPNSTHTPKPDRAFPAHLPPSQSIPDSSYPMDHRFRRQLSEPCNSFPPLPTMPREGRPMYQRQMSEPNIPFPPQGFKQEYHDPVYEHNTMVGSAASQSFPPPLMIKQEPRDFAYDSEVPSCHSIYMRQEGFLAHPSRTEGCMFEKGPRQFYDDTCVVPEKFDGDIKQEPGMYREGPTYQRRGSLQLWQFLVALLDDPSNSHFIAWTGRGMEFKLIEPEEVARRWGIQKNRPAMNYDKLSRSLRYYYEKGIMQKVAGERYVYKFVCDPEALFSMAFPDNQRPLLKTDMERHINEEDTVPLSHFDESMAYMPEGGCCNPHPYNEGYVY
# Sequence of HSF1 (Q00613 whole entry): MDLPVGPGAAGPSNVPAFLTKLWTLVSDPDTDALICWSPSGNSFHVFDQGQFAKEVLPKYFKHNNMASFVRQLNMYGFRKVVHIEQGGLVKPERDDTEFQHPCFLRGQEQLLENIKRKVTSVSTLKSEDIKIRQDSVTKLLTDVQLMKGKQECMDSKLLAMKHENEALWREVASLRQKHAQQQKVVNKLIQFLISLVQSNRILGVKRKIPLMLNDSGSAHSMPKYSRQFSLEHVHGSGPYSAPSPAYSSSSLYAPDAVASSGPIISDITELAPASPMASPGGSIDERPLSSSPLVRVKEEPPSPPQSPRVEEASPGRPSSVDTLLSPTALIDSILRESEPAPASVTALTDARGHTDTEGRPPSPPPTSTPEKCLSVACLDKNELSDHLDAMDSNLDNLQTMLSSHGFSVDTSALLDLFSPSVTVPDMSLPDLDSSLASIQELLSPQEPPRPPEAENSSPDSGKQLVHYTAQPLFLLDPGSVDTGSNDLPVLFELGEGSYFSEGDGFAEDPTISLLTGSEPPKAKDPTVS
sequence,measurement,setting,value
GTCCTA,binding signal,[1],"1.07 fold enrichment (6-mer frequency, TF over GST control)"
same,binding signal,[2],"1.16 fold enrichment (6-mer frequency, TF over GST control)"
same,binding signal,[3],"1.03 fold enrichment (6-mer frequency, TF over GST control)"
same,binding signal,[4],"1.16 fold enrichment (6-mer frequency, TF over GST control)"
same,binding signal,[5],"1.18 fold enrichment (6-mer frequency, TF over GST control)"
same,binding signal,[6],"1.13 fold enrichment (6-mer frequency, TF over GST control)"
same,binding signal,[7],"1.31 fold enrichment (6-mer frequency, TF over GST control)"
same,binding signal,[8],"1.2 fold enrichment (6-mer frequency, TF over GST control)"
same,binding signal,[9],"1.06 fold enrichment (6-mer frequency, TF over GST control)"
same,binding signal,[10],"1.12 fold enrichment (6-mer frequency, TF over GST control)"
same,binding signal,[11],"1.32 fold enrichment (6-mer frequency, TF over GST control)"
same,binding signal,[12],"1.12 fold enrichment (6-mer frequency, TF over GST control)"
same,binding signal,[13],"1.11 fold enrichment (6-mer frequency, TF over GST control)"
same,binding signal,[14],"1.29 fold enrichment (6-mer frequency, TF over GST control)"
same,binding signal,[15],"1.29 fold enrichment (6-mer frequency, TF over GST control)"
same,binding signal,[16],"1.14 fold enrichment (6-mer frequency, TF over GST control)"
same,binding signal,[17],"1.25 fold enrichment (6-mer frequency, TF over GST control)"
same,binding signal,[18],"1.13 fold enrichment (6-mer frequency, TF over GST control)"
